The list is not random: actives were taken first. Their share in the collection is about 2.4%.
Mcl-1 Bim block – inhibitors of Bim peptide binding to Mcl-1, primary screen, biochemical, bead-based flow cytometry, multiplex | Induced myeloid leukemia cell differentiation protein Mcl-1 (Homo sapiens), Q07820 | Bim peptide-Mcl-1 binding | AID 1009, 2008 | actives 0.1% (n = 190,000) | inhibition, % at 10 µM; in the data active = inhibition above about 40%
Target sequence (Q07820 whole entry, looked up): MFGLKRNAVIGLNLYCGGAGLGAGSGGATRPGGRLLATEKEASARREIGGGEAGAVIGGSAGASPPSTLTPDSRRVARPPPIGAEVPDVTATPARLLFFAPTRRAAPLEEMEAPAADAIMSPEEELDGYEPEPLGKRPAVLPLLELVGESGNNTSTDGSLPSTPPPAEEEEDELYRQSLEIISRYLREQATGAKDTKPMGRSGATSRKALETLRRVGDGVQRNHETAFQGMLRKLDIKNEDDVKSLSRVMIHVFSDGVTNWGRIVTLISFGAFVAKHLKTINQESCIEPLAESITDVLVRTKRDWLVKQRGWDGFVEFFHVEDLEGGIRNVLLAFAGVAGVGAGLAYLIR
TNF necrop inh – inhibitors of TNF-alpha triggered necroptosis, primary screen, cell-based, Jurkat FADD-/-, single concentration. Jurkat FADD-/- TNF necroptosis rescue, ATP luminescence, 24 h; 0 = TNF only, 100 = no-TNF cells. activation (protection from cell death), % at 10 µM. actives 0.068% (n = 220,000). AID 463075, 2010;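 active = activation, meaning protection from cell death, of at least 50% relative to plate controls; inactive = activation below 50%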;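 also: necroptosis triggered by 40 ng/mL TNF-alpha added together with compound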
zVAD death inh – inhibitors of zVAD-triggered necroptosis, primary screen, L929 cells | AID 1377, 2008 | actives 0.38% (n = 220,000) | viability rescue, % at 10 µM | L929 zVAD necroptosis rescue, ATP luminescence, 24 h; with zVAD 60 µM;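 active = activation, scaled between plate controls, above about 75%, limit read from the data; inactive = activation under that limit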
Mcl1 Noxa PPI – Mcl-1/Noxa binding inhibitors, primary screen, biochemical, TR-FRET, 1536-well; TR-FRET Mcl-1/Noxa peptide binding, 2 h; inhibition, % at 21.7 µM; actives 1.5% (n = 220,000); AID 1022, 2008;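 active = compounds that cut the protein-peptide binding signal by more than 50% relative to plate controls in a single-dose test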;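 also: His-tagged Mcl-1 with rhodamine Noxa BH3 peptide and terbium anti-His antibody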
Mcl1-Bid inh – Mcl-1/Bid binding inhibitors, primary screen, biochemical, TR-FRET, 1536-well. Induced myeloid leukemia cell differentiation protein Mcl-1 (Homo sapiens), Q07820. TR-FRET Mcl-1/Bid-Dy647 peptide binding. inhibition, % at 21.7 µM. actives 0.97% (n = 220,000);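 active = compounds that cut the binding signal by more than half at the single screening dose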;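 also: His-tagged Mcl-1 with europium anti-His antibody binding Bid BH3 peptide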
MCL1 BIM primary – inhibitors of MCL1 binding to BIM-BH3, primary screen, biochemical, fluorescence polarization; GST-MCL1 / FITC-Bim-BH3 fluorescence polarization; inhibition, % at 10.9 µM; actives 0.68% (n = 320,000); AID 2057, 2009;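 active = inhibition above the mean inhibition of all tested compounds plus 3 SD, set per campaign, cut at about 40% in these data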;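 also: higher means more loss of mP so more displacement of Bim peptide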
Of the large screens only hits and unclear results are named; the others gave an inactive call.

COc1cc(N2CCCC2)c(OC)cc1/C=C(/C#N)c1cccc(F)c1	Mcl1 Noxa PPI 80
CC1(C)Oc2ccc3ccc(=O)oc3c2[C@@H](O)[C@H]1O	none (no result: Mcl-1 Bim block, TNF necrop inh, zVAD death inh, Mcl1 Noxa PPI, Mcl1-Bid inh)
COc1ccc(CNC(=O)c2cc3c(=O)n4ccccc4nc3n(Cc3cccnc3)c2=N)cc1	Mcl1 Noxa PPI 59
CC[n+]1c(/C=C/N(C)c2ccccc2)oc2ccc(Cl)cc21	none
O=C(OCC(=O)N1CCCc2ccccc21)c1ccc(F)c(S(=O)(=O)N2CCOCC2)c1	none (no result: Mcl-1 Bim block, TNF necrop inh, zVAD death inh, Mcl1 Noxa PPI, Mcl1-Bid inh)
CC(C)CN(C(=O)c1ccc(-n2cncn2)c([N+](=O)[O-])c1)C1CCS(=O)(=O)C1 (stereo not drawn)	none (no result: Mcl-1 Bim block, TNF necrop inh, zVAD death inh, Mcl1 Noxa PPI, Mcl1-Bid inh)
CCOc1cc(C=C2C(=O)c3ccccc3C2=O)ccc1OCC(=O)Nc1ccc(C)cc1	Mcl1-Bid inh 86.4
CSc1nc(SCC(=O)O)c2sc3nc(-c4ccccc4)c4c(c3c2n1)CCC4	Mcl1-Bid inh 90.2 (no result: Mcl-1 Bim block, MCL1 BIM primary)
O=S1(=O)c2ccccc2N=NN1Cc1cc(Cl)cc(Cl)c1	Mcl1 Noxa PPI 98.9
S=c1[nH]c(-c2ccccc2)cn1/N=C/c1ccncc1	none (no result: Mcl-1 Bim block)
Cc1ccc(C)n1-c1cc([N+](=O)[O-])ccc1-n1ccnc1	none (no result: Mcl-1 Bim block)
COc1cc(/C=C2\SC(=O)N(Cc3ccc(F)cc3)C2=O)cc([N+](=O)[O-])c1O	Mcl1 Noxa PPI 97 (no result: MCL1 BIM primary)
O=C(c1ccc2ncsc2c1)N1CCCCC1	none (no result: Mcl-1 Bim block, TNF necrop inh, zVAD death inh, Mcl1 Noxa PPI, Mcl1-Bid inh)
CCc1nn2c(=O)cc(COc3ccc(/C=C4\C(=N)N5N=C(C)SC5=NC4=O)cc3)nc2s1	Mcl1 Noxa PPI 77.3
CCCOC(=O)C1=C(C)N(C)C(=O)NC1c1cc2c(cc1[N+](=O)[O-])OCO2 (stereo not drawn)	MCL1 BIM primary 45
CSCCOC(=O)c1[nH]c2c(c1C)C(=O)CC(c1ccco1)C2 (stereo not drawn)	Mcl1 Noxa PPI 58
CC1CC(C)CN(S(=O)(=O)c2ccc3c(c2)NC(=O)C(C)C(=O)N3)C1 (stereo not drawn)	none (no result: Mcl-1 Bim block, TNF necrop inh, zVAD death inh, Mcl1 Noxa PPI, Mcl1-Bid inh)
CS(=O)(=O)c1nsc2nc(=O)c(/C=C3\C=Nc4ccccc43)c(N)n12	none
CCCSC1=N/C(=C\C=C\c2ccco2)C(=O)S1	Mcl1 Noxa PPI 76.5
COc1ccccc1C(=O)Nc1ccnn1C1CCN(C2CCSCC2)CC1	MCL1 BIM primary 42 (no result: Mcl-1 Bim block, TNF necrop inh, zVAD death inh, Mcl1 Noxa PPI, Mcl1-Bid inh)
CC(=O)Nc1sc(N/N=C/c2ccccc2)nc1-c1ccc(C)cc1	none (no result: Mcl-1 Bim block)
COC(C(=O)Nc1cccc(F)c1)c1ccccc1 (stereo not drawn)	TNF necrop inh 79
Clc1ccc(OCCn2ccnc2)c(Cl)c1	none
C#CCn1cc(/C=N/NC(=O)COc2cccc3cccnc23)c2ccccc21	Mcl1 Noxa PPI 69.7, Mcl1-Bid inh 85.5
COc1ccc(NC(=O)NCCCN2CCC(Cc3ccccc3)CC2)cc1	Mcl1 Noxa PPI 52 (no result: Mcl-1 Bim block)
CCOc1ccccc1CN1CCNC(=O)C1CC(=O)N(C)Cc1cnccn1 (stereo not drawn)	none (no result: Mcl-1 Bim block, TNF necrop inh, zVAD death inh, Mcl1 Noxa PPI, Mcl1-Bid inh)
Nc1c(NC=O)c(=O)n(Cc2ccccc2)c(=O)n1Cc1ccccc1	none (no result: Mcl-1 Bim block, TNF necrop inh, zVAD death inh, Mcl1 Noxa PPI, Mcl1-Bid inh)
COCCOC(=O)c1[nH]c2c(c1C)C(=O)CC(c1ccccc1)C2 (stereo not drawn)	none
Cc1ccc(NC(=O)c2cccnc2)cc1S(=O)(=O)N(C)C	none
Cn1c(CNc2ccc(Cl)cc2)nc2ccccc21	none
CCN(CC)c1ccc(NC(=O)COc2ccc(N(C)S(=O)(=O)c3cccs3)cc2)cc1	Mcl1 Noxa PPI 65
COC(=O)c1ccc(/C=N/OCC(=O)NC2CCCCCCC2)cc1	zVAD death inh 78
Cc1csc(NC(=O)CSc2nc3sc(C)c(C)c3c(=O)[nH]2)n1	Mcl1-Bid inh 63.1
c1ccc(-c2cc(-c3nn4c(-c5ccco5)nnc4s3)c3ccccc3n2)cc1	Mcl1 Noxa PPI 51
COc1ccc(CNC(=O)CNC(=O)c2cccs2)c(OC)c1	none (no result: Mcl-1 Bim block, TNF necrop inh, zVAD death inh, Mcl1 Noxa PPI, Mcl1-Bid inh)

Assay outcomes deposited in PubChem by several laboratories.
